# The campaign covered roughly 230,000 compounds. About 1,000 (0.43%) were called active. Calls follow the shape of the dose curve; as a rule, active = well fitted inhibition curve with a large enough effect (not every such curve was filed as active); inactive = no such curve, though single readings can be large or run the other way. Only a selection was taken, and actives are over-represented in it overall.
# Molecular target: Guanine nucleotide-binding protein G(i) subunit alpha-1 (Homo sapiens) (UniProt P63096)
# Sequence (P63096 whole entry, looked up): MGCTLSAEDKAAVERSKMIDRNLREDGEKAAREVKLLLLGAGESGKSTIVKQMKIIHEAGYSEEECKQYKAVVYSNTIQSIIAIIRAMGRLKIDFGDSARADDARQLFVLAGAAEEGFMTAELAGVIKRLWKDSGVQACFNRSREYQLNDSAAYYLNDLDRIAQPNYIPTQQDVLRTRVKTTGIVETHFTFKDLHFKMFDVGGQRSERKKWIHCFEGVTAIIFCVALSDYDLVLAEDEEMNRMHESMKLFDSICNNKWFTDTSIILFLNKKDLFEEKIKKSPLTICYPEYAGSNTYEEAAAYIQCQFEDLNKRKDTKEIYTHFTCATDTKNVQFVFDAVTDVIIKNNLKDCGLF
# Test: qHTS Assay for Inhibitors of RGS12 GoLoco Motif Activity (Red Fluorophore); also: nearly all actives have a fitted effect of over 30% in size
# Settings: Gai1:RGS12 GoLoco peptide FP, rhodamine, 10 min; series mostly up to 61.6 µM; activity, negative = inhibition: at the top concentration
# % is scaled to controls: 0 for no effect and ±100 for the full control effect; potency is read from the fitted curve at half-maximal effect.
Structure (SMILES),"activity, negative = inhibition",Potency
N#C/C(=C/c1ccc(N2CCCCC2)o1)C(=O)NCCc1c[nH]c2ccccc12,-1.11% (inactive),
COC(=O)/C=C\C(=O)Nc1cccc([N+](=O)[O-])c1,,0.891 µM (active)
c1ccc2sc(SCCSc3nc4ccccc4s3)nc2c1,2.61% [at 14.2 µM] (inactive),
COc1cccc([C@@H]2Oc3ccc(Br)cc3C(=O)[C@H]2OC(=O)NCCc2ccc(OC)c(OC)c2)c1,4.12% (inactive),
O=C(Nc1ccc(N2CCOCC2)cc1)c1ccc(-c2ccccc2[N+](=O)[O-])o1,7.4% (inactive),
Cc1ccc(NC2=C(Cl)C(=O)OC2OC(=O)c2ccccc2C)cc1 (stereo unspecified),1.58% (inactive),
CC(=O)N/N=C(\C)c1ccc(Br)cc1Br,2.4% (inactive),
COc1ccccc1C1CCN(C(=S)Nc2ccc(Br)cc2)CC1,3.54% (inactive),
Cc1ccccc1Cn1c2ccccc2c2cnn(CC(=O)NCc3ccco3)c(=O)c21,-6.25% (inactive),
CC(=O)Nc1ccc(NC(=O)COc2ccc(S(=O)(=O)NC(C)c3ccccc3)cc2)cc1 (stereo unspecified),4.88% (inactive),
CCOC(=O)/C(C#N)=C/c1ccc(N2CCCCC2)cc1,17.3% (inactive),
CC(=O)Nc1cccc([N+](=O)[O-])c1,4.48% (inactive),
COc1ccc(C2C(C#N)=C(N)Oc3cc(N)ccc32)cc1OC (stereo unspecified),34.9% (inactive),
Cc1ccccc1C(=O)Nc1ccc(N2CCCCCC2)cc1,-22.7% (inactive),
Cc1cc(C(=O)NNC(=S)Nc2ccccc2C)cs1,-2.37% (inactive),
CC1(C)OC(=O)N2CCc3ccccc3C21C (stereo unspecified),-0.247% (inactive),
O=C(NCc1ccco1)O[C@@H]1C(=O)c2cc(Br)ccc2O[C@H]1c1ccc2c(c1)OCO2,-2.95% (inactive),
C[N+](C)(C)CCNC(=O)c1c(O)c2c([nH]c1=O)CCCC2,,1.12 µM (active)
C[C@]12CC[C@@H]3c4ccc(O)cc4C[C@@H](CCCCCCCCCS(=O)CCCC(F)(F)C(F)(F)F)C3[C@@H]1CC[C@@H]2O (stereo partly specified),,inactive
O=c1[nH]c2cccnc2n1-c1ccc([N+](=O)[O-])cc1,1.5% (inactive),
CC(C)(C)NC(=O)c1ccc(Cn2cc(C(F)(F)F)ccc2=O)cc1,-0.997% (inactive),

Structure (SMILES),"activity, negative = inhibition",Potency
COc1ccc(-c2csc3nc(-c4ccccc4F)oc(=O)c23)cc1OC,49.5% (inactive),
O=C1CC(N2CCN(C(c3ccccc3)c3ccccc3)CC2)C(=O)N1 (stereo unspecified),2.76% (inactive),
Cc1ccc2c(CC(=O)NCc3cccs3)coc2c1,-4.74% (inactive),
COc1cc(/C=N/NC(=S)Nc2cccnc2)cc(OC)c1O,4.13% (inactive),
CCn1c(=O)c2cc(C(=O)Nc3cccc(C(C)=O)c3)sc2c2ccccc21,-2.18% (inactive),
O=C(CSc1nc(-c2ccccc2)cs1)Nc1cccc([N+](=O)[O-])c1,22.5% (inactive),
Cc1cc(C)cc(NC(=S)NCc2ccc(F)cc2)c1,10.8% (inactive),
CC1(C)CC(=O)C=C(N2CCCC2)C1,-22.1% (inactive),
COC(=O)[C@@H]1CC2=CC(=O)CC[C@]2(C)[C@@]23O[C@@H]2C[C@@]2(C)[C@@H](CC[C@@]24CCC(=O)O4)[C@H]13,0.192% (inactive),
COc1ccc(CC(=O)N2N=C(C)CC2(O)C(F)(F)F)cc1 (stereo unspecified),-1.6% (inactive),
CC(=O)[C@H](C(c1ccccc1)N1CCOCC1)N1CCOCC1 (stereo partly specified),-7.72% [at 14.2 µM] (inactive),
Cc1ccccc1CN(c1ccc(C(=O)NCC2CCCO2)cc1)S(C)(=O)=O (stereo unspecified),-10.8% (inactive),
C/C=C(\C)C(=O)OC1C(OC(=O)C2(C)OC2C)c2cc3ccc(=O)oc3cc2OC1(C)C (stereo unspecified),3.63% (inactive),
O=C1CC(c2ccccc2)=NN1c1ccc([N+](=O)[O-])cc1,19.2% (inactive),
COc1ccc(/C=C/C2=CC(C)(C)NC(=S)N2)c(OC)c1,16% (inactive),
O=[N+]([O-])c1c(NCCO)cc(Sc2nc3ccccc3s2)c2nonc12,,8.91 µM (active)
COc1ncnc2c1N=C1CC(C)(C)CC(N)=C1S2,,25.1 µM (active)
OC[C@H]1O[C@@H](n2cnc3c(NC4CCCC4)ncnc32)[C@H](O)[C@H]1O,9.13% (inactive),
CCCCCCn1c(SCC(=O)c2ccccc2)nc2c1c(=O)[nH]c(=O)n2C,-8.12% (inactive),
Cc1ccccc1NC(=S)Nc1cccc([N+](=O)[O-])c1,3.92% (inactive),
CCCCNC(=O)Nc1c(C)cc(SC#N)cc1C,4.69% (inactive),

Structure (SMILES),"activity, negative = inhibition",Potency
COc1ccc(-c2nc(-c3ccccc3)oc2Nc2ccc3ccccc3c2)cc1,-5.32% (inactive),
N#Cc1cccc(CS(=O)(=O)c2nnnn2-c2cc(C(F)(F)F)cc(C(F)(F)F)c2)c1,5.33% (inactive),
CC(C)=CCC[C@]1(C)[C@@H](CC=C(C)C)C[C@@]2(CC=C(C)C)C(=O)[C@]1(C(=O)C(C)C)C(=O)C(CC=C(C)C)=C2O,6.25% (inactive),
C[N+]1(CCNC(=O)/C=N/O)CCCCC1,,12.6 µM (active)
CCOC(=O)C1CCCN(C(=O)COc2ccc(N(C)S(=O)(=O)c3ccc(C)cc3)cc2)C1 (stereo unspecified),2.68% (inactive),
CCOc1ccc(N=NS(=O)(=O)O)cc1,-17.6% [at 14.2 µM] (inactive),
C=C/C1=C/Cc2ccccc2[C@H](C[N+](=O)[O-])C(C(=O)OC)(C(=O)OC)C1,-0.39% (inactive),
O=C1NC(c2ccc(-c3ccccc3[N+](=O)[O-])o2)C(C(=O)c2ccc(Cl)cc2)C(O)(C(F)(F)F)N1 (stereo unspecified),2.26% (inactive),
CC(=O)N(CC(O)CO)c1c(I)c(C(=O)NCC(O)CO)c(I)c(C(=O)NCC(O)CO)c1I (stereo unspecified),9.65% (inactive),
O=C(C/C(=N\NC(=O)c1ccccc1Br)C(F)(F)F)c1cccs1,2.99% (inactive),
CC(=O)/C(C)=N/O,-21.5% (inactive),
CC1(C)C2CCC1(C)C(OC(=O)c1ccc(O)cc1)C2 (stereo unspecified),3.31% (inactive),
COC(=O)c1ccccc1NC(=S)NC(=O)c1ccccc1F,8.73% (inactive),
COc1ccc2c(c1)C(=C(C#N)C#N)C(=O)N2CCc1ccccc1,2.09% (inactive),
C=CCSc1nc(N)cc(=O)[nH]1,-8.03% (inactive),
C[n+]1ccc(/C=C/c2c[nH]c3ccccc23)cc1,,0.562 µM (active)
CN(C)C(=O)c1coc2nc3ccccc3nc12,7.19% (inactive),
CCOC(=O)c1cc2n(c1N)-c1ccccc1C2=O,,17.8 µM (active)
COC(C(=O)Nc1ccc(S(=O)(=O)Nc2ccc(C)c(C)c2)cc1)c1ccccc1 (stereo unspecified),1.08% (inactive),

# Source: PubChem BioAssay AID880 (National Center for Advancing Translational Sciences (NCATS), 2007)
